Experimental data published in PubChem BioAssay (EPA / NIEHS).
Inconclusive results are not listed. The source holds several records for some structures; these can differ, active in one and inactive in another. Active and inactive are the calls of the source. How the source made its calls, unless noted: active means hit-call score of the fitted dose curve at least 0.9, where 1 is the maximum; inactive means score below 0.9.

Key:
[1] = biological target: human RAR-related Orphan Receptor gamma (RORg), RORC (gene 6097) (UniProt P51449); assay: ATG_RORg_TRANS: Attagene TRANS-FACTORIAL HepG2 Assay for human RAR-related Orphan Receptor gamma (RORg) (AID 2283011; active means hit-call score of the fitted dose curve at least 0.9, where 1 is the maximum)
human RAR-related Orphan Receptor gamma (RORg), RORC (gene 6097), sequence (P51449 whole entry, looked up, the tested form may be a part): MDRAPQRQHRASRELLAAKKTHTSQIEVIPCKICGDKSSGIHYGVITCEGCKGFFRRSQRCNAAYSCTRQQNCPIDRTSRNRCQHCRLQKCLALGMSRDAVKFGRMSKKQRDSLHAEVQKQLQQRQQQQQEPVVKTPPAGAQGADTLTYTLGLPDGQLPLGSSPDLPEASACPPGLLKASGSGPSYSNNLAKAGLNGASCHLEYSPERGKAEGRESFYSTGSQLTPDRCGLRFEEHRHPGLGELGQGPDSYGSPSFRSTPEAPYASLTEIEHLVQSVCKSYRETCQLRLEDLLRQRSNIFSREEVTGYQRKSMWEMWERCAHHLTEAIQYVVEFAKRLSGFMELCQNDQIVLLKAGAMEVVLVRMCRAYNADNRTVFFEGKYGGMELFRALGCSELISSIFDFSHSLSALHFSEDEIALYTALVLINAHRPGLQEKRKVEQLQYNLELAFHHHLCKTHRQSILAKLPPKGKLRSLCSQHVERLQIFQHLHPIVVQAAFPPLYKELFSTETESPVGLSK
Outline: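 Chimeric RORg-Gal4 transactivation in transfected HepG2; 24 h exposure; RT-PCR/capillary electrophoresis readout of reporter mRNA, DMSO baseline.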

[2] = biological target: Retinoic acid receptor RXR-alpha (Homo sapiens) (UniProt P19793); assay: ATG_RXRa_TRANS: Attagene TRANS-FACTORIAL HepG2 Assay for human Retinoid X Receptor alpha (RXRa) (AID 2283012; active means hit-call score of the fitted dose curve at least 0.9, where 1 is the maximum)
Retinoic acid receptor RXR-alpha (Homo sapiens), sequence (P19793 whole entry, looked up, the tested form may be a part): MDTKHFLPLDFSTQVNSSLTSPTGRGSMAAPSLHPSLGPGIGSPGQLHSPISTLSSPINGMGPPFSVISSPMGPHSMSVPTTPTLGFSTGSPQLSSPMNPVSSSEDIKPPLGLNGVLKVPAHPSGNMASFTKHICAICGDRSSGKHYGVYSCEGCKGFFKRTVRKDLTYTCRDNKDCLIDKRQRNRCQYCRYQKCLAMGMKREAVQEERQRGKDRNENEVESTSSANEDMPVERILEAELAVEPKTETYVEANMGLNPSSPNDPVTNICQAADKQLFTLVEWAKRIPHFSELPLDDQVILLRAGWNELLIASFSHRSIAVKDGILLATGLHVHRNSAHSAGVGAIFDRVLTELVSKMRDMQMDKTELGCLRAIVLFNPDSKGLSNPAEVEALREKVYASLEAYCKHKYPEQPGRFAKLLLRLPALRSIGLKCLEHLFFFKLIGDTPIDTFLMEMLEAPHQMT
Outline: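 TRANS format reporting activity of exogenous RXRa-Gal4 chimera in transiently transfected HepG2, 24 h exposure. Reporter transcripts quantified by RT-PCR with capillary electrophoresis, with gain of signal scored relative to DMSO.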

[3] = biological target: human Retinoid X Receptor beta (RXRb), RXRB (gene 6257) (UniProt P28702); assay: ATG_RXRb_TRANS: Attagene TRANS-FACTORIAL HepG2 Assay for human Retinoid X Receptor beta (RXRb) (AID 2283013; active means hit-call score of the fitted dose curve at least 0.9, where 1 is the maximum)
human Retinoid X Receptor beta (RXRb), RXRB (gene 6257), sequence (P28702 whole entry, looked up, the tested form may be a part): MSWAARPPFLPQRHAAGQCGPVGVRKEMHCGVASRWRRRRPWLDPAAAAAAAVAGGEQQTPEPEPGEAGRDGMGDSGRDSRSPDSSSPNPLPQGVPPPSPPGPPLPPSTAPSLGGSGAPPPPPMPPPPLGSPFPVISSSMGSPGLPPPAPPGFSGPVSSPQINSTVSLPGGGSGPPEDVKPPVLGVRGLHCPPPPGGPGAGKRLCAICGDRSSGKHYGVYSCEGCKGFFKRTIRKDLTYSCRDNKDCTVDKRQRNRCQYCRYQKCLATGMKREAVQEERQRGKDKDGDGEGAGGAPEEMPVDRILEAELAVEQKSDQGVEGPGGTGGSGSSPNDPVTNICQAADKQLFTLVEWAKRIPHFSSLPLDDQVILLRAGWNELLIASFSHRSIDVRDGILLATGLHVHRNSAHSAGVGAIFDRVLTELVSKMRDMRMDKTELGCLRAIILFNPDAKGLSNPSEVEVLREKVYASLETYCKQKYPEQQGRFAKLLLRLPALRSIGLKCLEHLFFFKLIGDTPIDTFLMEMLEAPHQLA
Outline: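 Readout is reporter transcript induction after 24 h dosing. It is measured by RT-PCR of total RNA followed by fluorescent capillary electrophoresis. HepG2 liver cells carry transfected multiple reporter units driven by an exogenous RXRb-Gal4 fusion; activity is relative to DMSO.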

[4] = biological target: human Thyroid Receptor alpha (THRa1), THRA (gene 7067) (UniProt P10827); assay: ATG_THRa1_TRANS: Attagene TRANS-FACTORIAL HepG2 Assay for human Thyroid Receptor alpha (THRa1) (AID 2283014; active means hit-call score of the fitted dose curve at least 0.9, where 1 is the maximum)
human Thyroid Receptor alpha (THRa1), THRA (gene 7067), sequence (P10827 whole entry, looked up, the tested form may be a part): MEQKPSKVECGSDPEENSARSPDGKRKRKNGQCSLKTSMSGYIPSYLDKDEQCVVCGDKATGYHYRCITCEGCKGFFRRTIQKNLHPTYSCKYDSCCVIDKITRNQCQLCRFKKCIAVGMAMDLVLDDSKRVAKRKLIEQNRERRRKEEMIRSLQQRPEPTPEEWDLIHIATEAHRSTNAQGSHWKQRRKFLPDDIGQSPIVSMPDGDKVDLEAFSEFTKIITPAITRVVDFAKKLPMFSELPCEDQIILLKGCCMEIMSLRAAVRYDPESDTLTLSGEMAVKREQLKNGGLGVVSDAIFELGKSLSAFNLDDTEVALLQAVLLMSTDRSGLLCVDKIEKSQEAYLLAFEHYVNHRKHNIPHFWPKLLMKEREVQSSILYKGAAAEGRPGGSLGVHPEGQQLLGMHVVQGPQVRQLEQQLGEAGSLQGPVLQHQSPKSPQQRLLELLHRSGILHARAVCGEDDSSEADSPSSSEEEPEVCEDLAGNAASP
Outline: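 Measured here is mRNA from a GAL4-UAS reporter in transfected HepG2 cells carrying a Gal4-fused receptor, 24 h post-dose. DMSO served as negative control and baseline.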

[5] = read-out: E-selectin (Homo sapiens) (UniProt P16581); assay: BSK_3C_Eselectin: BioMAP Diversity Plus: 3C Assay for Eselectin Biomarker Activity (AID 2283015); conditions: primary human endothelial cells (HUVEC); actives raise or lower the signal
Outline: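 Endpoint derived by bidirectional fitting against DMSO vehicle; signal is ELISA-detected E-selectin from primary HUVEC at 24 h post-dosing, with parallel SRB staining (0.1% SRB, 560 nm) flagging cytotoxicity.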

[6] = read-out: Interleukin-1 alpha (IL1a), IL1A (gene 3552); assay: BSK_BE3C_IL1a: BioMAP Diversity Plus: BE3C Assay for Interleukin-1 alpha (IL1a) Biomarker Activity (AID 2283016); conditions: primary human bronchial epithelial cells; actives raise or lower the signal
Outline: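 IL-1a measured by ELISA after 24 h treatment of human primary bronchial epithelial cells, with gain or loss of signal fitted versus DMSO. Parallel cultures stained with SRB gauge overt cytotoxicity.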

[7] = read-out: Monocyte Chemoattractant Protein-1 (MCP1), CCL2 (gene 6347); assay: BSK_3C_MCP1: BioMAP Diversity Plus: 3C Assay for Monocyte Chemoattractant Protein-1 (MCP1) Biomarker Activity (AID 2283017); conditions: primary human endothelial cells (HUVEC); actives raise or lower the signal
Outline: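 Using human vascular primary endothelium, researchers measured MCP-1 by ELISA 24 h after treatment, with DMSO serving as negative control for bidirectional fitting.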

[8] = read-out: Monocyte Chemoattractant Protein-1 (MCP1), CCL2 (gene 6347); assay: BSK_4H_MCP1: BioMAP Diversity Plus: 4H Assay for Monocyte Chemoattractant Protein-1 (MCP1) Biomarker Activity (AID 2283018); conditions: primary human endothelial cells (HUVEC); actives raise or lower the signal
Outline: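 ELISA of MCP-1 (CCL2) 24 h after chemical dosing of HUVEC in the BioMAP 4H system. Gain or loss versus DMSO fitted; parallel SRB staining (560 nm) tracked overt cytotoxicity.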

[9] = read-out: Human Leukocyte Antigen - DR isotype (HLADR), HLA-DRA (gene 3122); assay: BSK_3C_HLADR: BioMAP Diversity Plus: 3C Assay for Human Leukocyte Antigen - DR isotype (HLADR) Biomarker Activity (AID 2283019); conditions: primary human endothelial cells (HUVEC); actives raise or lower the signal
Outline: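 Compound added to primary HUVEC cultures, 24 h incubation, then HLA-DR determined by ELISA; endpoint derived by bidirectional fitting relative to DMSO negative control.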

[10] = read-out: Interleukin-8 (IL8), CXCL8 (gene 3576); assay: BSK_3C_IL8: BioMAP Diversity Plus: 3C Assay for Interleukin-8 (IL8) Biomarker Activity (AID 2283020); conditions: primary human endothelial cells (HUVEC); actives raise or lower the signal
Outline: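 IL-8 was measured by ELISA in HUVEC cultures 24 h after chemical dosing, with gain or loss of signal fitted relative to DMSO. Parallel SRB total-protein staining tracked overt cytotoxicity.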

[11] = read-out: Monokine induced gamma interferon (MIG), CXCL9 (gene 4283); assay: BSK_3C_MIG: BioMAP Diversity Plus: 3C Assay for Monokine induced gamma interferon (MIG) Biomarker Activity (AID 2283021); conditions: primary human endothelial cells (HUVEC); actives raise or lower the signal
Outline: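 ELISA measurement of MIG in human umbilical vein endothelial cells 24 h after treatment. Cytotoxicity tracked by SRB staining in parallel cultures; gain or loss of signal fitted relative to DMSO.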

[12] = biological target: human Vitamin D Receptor (VDR), VDR (gene 7421) (UniProt P11473); assay: ATG_VDR_TRANS: Attagene TRANS-FACTORIAL HepG2 Assay for human Vitamin D Receptor (VDR) (AID 2283022; active means hit-call score of the fitted dose curve at least 0.9, where 1 is the maximum)
human Vitamin D Receptor (VDR), VDR (gene 7421), sequence (P11473 whole entry, looked up): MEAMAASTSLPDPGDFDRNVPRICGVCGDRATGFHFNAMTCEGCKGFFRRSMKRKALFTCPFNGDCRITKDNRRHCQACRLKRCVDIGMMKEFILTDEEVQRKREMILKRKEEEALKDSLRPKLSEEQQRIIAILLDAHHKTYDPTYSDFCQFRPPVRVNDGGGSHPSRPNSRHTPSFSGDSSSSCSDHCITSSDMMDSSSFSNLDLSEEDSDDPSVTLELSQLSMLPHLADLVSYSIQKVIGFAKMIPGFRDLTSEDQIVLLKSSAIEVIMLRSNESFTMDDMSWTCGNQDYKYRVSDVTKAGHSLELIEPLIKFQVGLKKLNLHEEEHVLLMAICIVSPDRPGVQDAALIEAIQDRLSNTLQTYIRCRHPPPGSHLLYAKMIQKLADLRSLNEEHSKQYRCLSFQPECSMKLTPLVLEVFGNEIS
Outline: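 Multiplexed TRANS reporter in HepG2; 24 h treatment; reporter mRNA by RT-PCR plus capillary electrophoresis; upregulation scored relative to DMSO.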

[13] = BSK_3C_SRB: Viability Assessment in the BioMAP Diversity Plus: 3C Assay (AID 2283023); conditions: primary human endothelial cells (HUVEC);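 further: fitted both ways against DMSO so a hit may be signal rise or drop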
Outline: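 Overt cytotoxicity is gauged in parallel confluent HUVEC cultures by SRB total-protein staining at the time of biomarker measurement, 24 h after dosing. Gain or loss of signal is fitted versus DMSO.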

[14] = read-out: Matrix Metallopeptidase 1 (MMP1), MMP1 (gene 4312); assay: BSK_BE3C_MMP1: BioMAP Diversity Plus: BE3C Assay for Matrix Metallopeptidase 1 (MMP1) Biomarker Activity (AID 2283024); conditions: primary human bronchial epithelial cells; actives raise or lower the signal
Outline: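 ELISA measurement of MMP-1 after 24 h compound exposure of primary human bronchial epithelial cells. Changes in either direction fitted relative to DMSO; parallel SRB staining checked overt cytotoxicity.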

[15] = BSK_3C_Vis: BioMAP Diversity Plus: 3C Assay for Morphology Visualization (AID 2283025); conditions: primary human endothelial cells (HUVEC);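 further: fitted both ways so gain or loss versus DMSO counts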;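 on AC50: light microscopy image of cell morphology used as background control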
Outline: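 Light-microscopy visualization of HUVEC cultures at 24 h post-treatment, with DMSO as baseline for bidirectional fitting.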

[16] = read-out: Pselectin, SELP (gene 6403); assay: BSK_4H_Pselectin: BioMAP Diversity Plus: 4H Assay for Pselectin Biomarker Activity (AID 2283026); conditions: primary human endothelial cells (HUVEC); actives raise or lower the signal
Outline: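 ELISA of surface P-selectin on HUVEC, 24 h after dosing, with parallel SRB staining (0.1% after 10% TCA fixation, 560 nm) for overt cytotoxicity. Activity fitted in both directions relative to DMSO.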

[17] = BSK_4H_SRB: Viability Assessment in the BioMAP Diversity Plus: 4H Assay (AID 2283027); conditions: primary human endothelial cells (HUVEC);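 further: cells exposed to compound for 24 h before staining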;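 on AC50: curves fitted both ways versus DMSO so AC50 may be loss or gain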
Outline: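 Cytotoxicity read-out in primary human endothelial cells: after 24 h compound exposure, cells were TCA-fixed (10%), stained with 0.1% SRB and absorbance taken at 560 nm. Values fitted in both directions relative to DMSO.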

[18] = BSK_BE3C_SRB: Viability Assessment in the BioMAP Diversity Plus: BE3C Assay (AID 2283028); conditions: primary human bronchial epithelial cells;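 on AC50: fitted both ways so AC50 may mark signal gain or loss versus DMSO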
Outline: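 SRB total-protein staining (0.1%, after TCA fixation) of chemically dosed human bronchial epithelial primary cells at 24 h; DMSO serves as the negative control for bidirectional curve fitting.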

[19] = read-out: Urokinase-type plasminogen activator receptor (uPAR), PLAUR (gene 5329); assay: BSK_4H_uPAR: BioMAP Diversity Plus: 4H Assay for Urokinase-type plasminogen activator receptor (uPAR) Biomarker Activity (AID 2283030); conditions: primary human endothelial cells (HUVEC); actives raise or lower the signal
Outline: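 Endpoint derived via bidirectional curve fitting against DMSO baseline; readout was ELISA detection of uPAR on umbilical vein endothelial cells at 24 h post-treatment, with SRB-stained parallel cultures assessing cytotoxicity.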

[20] = read-out: Thrombomodulin, THBD (gene 7056); assay: BSK_3C_Thrombomodulin: BioMAP Diversity Plus: 3C Assay for Thrombomodulin Biomarker Activity (AID 2283029); conditions: primary human endothelial cells (HUVEC); actives raise or lower the signal
Outline: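 ELISA measurement of thrombomodulin on HUVEC surface 24 h after chemical dosing; activity fitted in both directions relative to DMSO vehicle.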

Measured: AC50

E-selectin (Homo sapiens), sequence (P16581 whole entry, looked up): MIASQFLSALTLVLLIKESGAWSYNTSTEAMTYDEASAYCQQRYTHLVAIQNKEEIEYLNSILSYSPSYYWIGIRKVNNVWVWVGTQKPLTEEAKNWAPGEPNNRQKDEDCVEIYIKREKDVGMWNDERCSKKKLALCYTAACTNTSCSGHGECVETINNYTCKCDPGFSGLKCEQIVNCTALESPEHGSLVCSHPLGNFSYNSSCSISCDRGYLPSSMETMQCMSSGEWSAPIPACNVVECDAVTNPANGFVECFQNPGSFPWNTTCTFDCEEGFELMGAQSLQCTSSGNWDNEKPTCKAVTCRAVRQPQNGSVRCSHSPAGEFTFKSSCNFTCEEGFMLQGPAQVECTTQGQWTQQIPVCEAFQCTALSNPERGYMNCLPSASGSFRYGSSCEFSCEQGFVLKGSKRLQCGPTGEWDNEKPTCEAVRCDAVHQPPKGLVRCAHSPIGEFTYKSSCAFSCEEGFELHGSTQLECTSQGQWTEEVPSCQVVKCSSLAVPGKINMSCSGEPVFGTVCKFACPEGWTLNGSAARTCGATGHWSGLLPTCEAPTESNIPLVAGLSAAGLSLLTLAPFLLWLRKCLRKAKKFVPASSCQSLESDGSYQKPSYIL

COc1nc(C)nc(NC(=O)NS(=O)(=O)c2ccccc2CCC(F)(F)F)n1
active: [9] 20 µM
inactive: [1] | [2] | [3] | [4] | [5] | [6] | [7] | [8] | [9] | [10] | [11] | [12] | [13] | [14] | [15] | [16] | [17] | [18] | [19]

C=CC1(C)OC(=O)N(c2cc(Cl)cc(Cl)c2)C1=O (stereo not given)
inactive: [1] | [2] | [3] | [4] | [5] | [6] | [7] | [8] | [9] | [10] | [11] | [12] | [13] | [14] | [15] | [16] | [17] | [18] | [20] | [19]

COC(=O)N(OC)c1ccccc1COc1ccn(-c2ccc(Cl)cc2)n1
inactive: [1] | [2] | [3] | [6] | [11] | [14]
active: [4] 3.06 µM | [5] 5.33 µM | [7] 19 µM | [8] 7.63 µM | [9] 7.6 µM | [10] 13.5 µM | [13] 20 µM | [15] 13.7 µM | [16] 20 µM | [17] 10.5 µM | [18] 28.1 µM | [19] 20 µM

COC(=O)C=C(C)OP(=O)(OC)OC
inactive: [1] | [2] | [3] | [4] | [5] | [6] | [7] | [8] | [9] | [10] | [11] | [13] | [14] | [15] | [16] | [17] | [18] | [19]

CCNc1nc(Cl)nc(NC(C)C)n1
inactive: [1] | [2] | [3] | [4] | [5] | [6] | [7] | [8] | [9] | [10] | [11] | [12] | [13] | [14] | [15] | [16] | [17] | [18] | [19]
